# Assay results reported in PubChem BioAssay AID686979 (National Center for Advancing Translational Sciences (NCATS), 2013).
# “And” between values parts separate entries of the source, which are not always exact repeats. Equal values may be shown once. The whole screen tested about 420,000 compounds, of which about 50,000 (12%) were called active. Inconclusive results (about 26%) are left out. Calls follow the shape of the dose curve; as a rule, active = well fitted inhibition curve with a large enough effect; inconclusive = small, poorly fitted or top-dose-only effect; inactive = flat fitted curve, though single readings scatter. The list comes from a sample in which actives are over-represented; it also holds similar structures and randomly drawn compounds. Entries that show only a call come without a potency.
# Experiment: qHTS for Inhibitors of human tyrosyl-DNA phosphodiesterase 1 (TDP1): qHTS in cells in presence of CPT; also: nearly all actives have a fitted effect of over 55% in size
# Conditions: chicken DT40 Tdp1-/-;hTDP1 cells + 20 nM CPT, ATP luminescence, 48 h; series mostly up to 46.2 µM
# Text: Human tyrosyl-DNA phosphodiesterase 1 (TDP1) is a novel repair gene, and we propose to use it as a new target for anticancer drug development. TDP1 is not an essential protein, but under treatment with topoisomerase I poison (camptothecin: CPT), TDP1 works as a critical factor for cell survival. To directly identify novel TDP1 inhibitors active in a cellular environment, we have knocked-out the Tdp1 gene in chicken DT40 cells (Tdp1-/-) and generated a complemented counterpart cells that contains a stable transfection of the human TDP1 gene (Tdp1-/-;hTDP1 cells). For the primary screen, Tdp1-/-;hTDP1 cells will be exposed to small molecules in the presence or absence of CPT, and their growth kinetics will be evaluated after 48 hours by measuring ATP activity. […] The hit compounds will then be evaluated in the presence or absence of CPT using Tdp1-/- cells. […] In tertiary assays, biochemical gel-based assays will be used to assess whether the hit compounds specifically target TDP1. To this end, we have screened this cell line against the MLSMR in two primary screens. In one screen we add CPT and in the other we screen in the absence of CPT; this AID represents the screen where CPT was present. NIH Chemical Genomics Center [NCGC] NIH Molecular Libraries Probe Centers Network [MLPCN] MLPCN Grant: MH095538 Assay Submitter (PI): Yves Pommier, NCI
# DT40-hTDP1 cells with 20 nM Camptothecin (add 20 microL of 1 mM CPT stock in 1 L of cell culture medium) were dispensed at 400 cells/5microL/well in tissue culture treated 1536-well white wall/solid bottom assay plates (Greiner Bio-One North America, NC, U.S.A.) using a Multidrop Combi 8 channel dispenser (Thermo Fisher, Waltham, MA, USA). 23 nL compounds and controls were transferred using the pin tool (Kalypsys, San Diego, CA, USA) to the assay plates. The assay plates were then incubated at 37 masculineC for a minimum 48 hr. Three microL of Cell Titer Glo solution was added to the plates and incubated at RT in dark for 30 min. Luminescence was read using ViewLux (Perkin Elmer) with 1 sec exposure slow speed, high gain and 2x binning.
# Potency is read from the fitted curve at half-maximal effect.
row,Structure (SMILES),Potency
1,Cc1cccc(-c2cnc(C(O)c3ccc4ccccc4c3)[nH]2)c1 (configuration not stated),20.6 µM (active)
2,COc1ccc(NC(=O)N(C)C[C@H]2Oc3ncc(C#C[C@@H](C)O)cc3C(=O)N([C@H](C)CO)C[C@H]2C)cc1,inactive
3,Cc1ccc(S(=O)(=O)N(C)C2(C)CCS(=O)(=O)C2)cc1 (configuration not stated),inactive
4,Cc1ccccc1CNC(=O)CCCn1nc(C)c2sc3ccccc3c2c1=O,18.4 µM (active)
5,O=C(/C=C/c1ccccc1[N+](=O)[O-])OCC(=O)N1CCCC1,inactive
6,CN(C)C(CNC(=O)c1ccc(OCc2cn3ccccc3n2)cc1)c1ccco1 (configuration not stated),inactive
7,COc1ccc(-c2cc(=O)oc3cc(OCC(=O)N(C)C4CCS(=O)(=O)C4)ccc23)cc1 (configuration not stated),inactive
8,Cc1cccc(NC(=O)CN2CCN(CC(=O)NCC3(N4CCCCC4)CCCCC3)CC2)c1C,inactive
9,Cc1cc2ccccc2n1CCC(=O)O,inactive
10,Cc1ccc(Nc2c(-c3ccc(C)s3)nc3ccccn23)cc1,16.4 µM (active) and 20 µM (active)
11,CCOc1ccc(NC(=O)CC(Cc2ccc(Cl)cc2)C(=O)O)cc1 (configuration not stated),inactive
12,CCOC(=O)c1cnc(SCC(=O)Nc2ccccc2C(=O)OC)nc1N,16.4 µM (active)
13,Cc1noc2ncnc(NCc3ccccc3Cl)c12,18.4 µM (active)
14,COc1ccc(-c2csc(NC3OC(=O)c4ccccc43)n2)cc1 (configuration not stated),11.6 µM (active)
15,Cc1ccc(NC(=O)NC(=O)CSc2nnc(-c3ccc(OC(F)F)cc3)n2N)c(C)c1,inactive
16,COc1cccc(CNC(=O)c2ccc3c(c2)sc2nc(-c4cccc(OC)c4)cn23)c1,6.51 µM (active)
17,O=C(CCN1C(=O)c2ccccc2C1=O)NNC(=O)c1ccc(Cl)cc1Cl,inactive
18,CC(=O)Oc1ccc(C(C)=O)c2c1OCCO2,inactive
19,Cc1c(NC(=O)c2cc(=O)c3ccccc3o2)c(=O)n(-c2ccccc2)n1C,inactive
20,Cc1c(C(=O)N(C)C)sc2c1c(=O)n(-c1ccc(F)cc1)c(=O)n2CC(=O)N(C)c1ccccc1,inactive
21,C=CCn1c(C)cc(C2=NNC(=NCC)SC2)c1C,16.4 µM (active)
22,COc1ccc(-n2c(SCC(=O)Nc3sc4c(c3C#N)CCCC4)nnc2-c2ccc(O)cc2)cc1,inactive
23,O=C(CNS(=O)(=O)c1ccc(Br)s1)N1CCN(C(=O)c2ccco2)CC1,inactive
24,Fc1ccc(CN2CCc3nc(Nc4ccccc4)ncc3C2)cc1F,11.6 µM (active)
25,CCCc1[nH]nc2c1C(c1ccc(OC)c(Cn3nc(C)c(Br)c3C)c1)C(C#N)=C(N)O2 (configuration not stated),inactive
26,CCOc1cnc(-c2c(-c3ccccc3Cl)noc2C)o1,inactive

row,Structure (SMILES),Potency
1,Cc1ccc(NC(=O)COc2ccc(/C=C3/NC(=O)NC3=O)cc2)cc1,inactive
2,Brc1ccc(OCCn2ccnc2)cc1,inactive
3,Cc1sc2nc(CSCC(=O)Nc3c(Cl)cccc3Cl)[nH]c(=O)c2c1C,7.31 µM (active)
4,COc1cc(OC)c(NC(=O)c2cnc(N3CCCC3)nc2C)cc1Cl,inactive
5,CCCCNC(=O)C1CCC(=O)N1CCc1ccccc1 (configuration not stated),inactive
6,COc1ccc(N2C(=O)CC(SC(C)C)C2=O)cc1 (configuration not stated),inactive
7,Cn1c(N)c(C(=O)COC(=O)COc2ccc(Cl)cc2)c(=O)n(C)c1=O,inactive
8,C/C(=N/NC(=O)c1ccncc1)c1ccc2c(c1)OCO2,inactive
9,COc1ccc(-n2c(-c3ccc(Cl)cc3)n[nH]c2=S)c(OC)c1,inactive
10,Cc1ccc(S(=O)(=O)N2CCOCC2)cc1C(=O)Nc1ccccc1N1CCCC1,inactive
11,NC(=O)c1ncn([C@@H]2O[C@H](CNCc3cnc(N4CCOCC4)s3)[C@@H](O)[C@H]2O)n1,inactive
12,COc1cccc(CNC(=O)C2CCCN(c3ncnc4c3nc3n4CCCCC3)C2)c1 (configuration not stated),23.1 µM (active)
13,O=C(COC(=O)c1ccc(O)cc1O)NC(=O)c1ccccc1,inactive
14,Cc1cc(C(=O)NCCc2ccc(Cl)cc2)c(C)o1,inactive
15,CCc1ccccc1NC(=O)/C(=C/c1ccccc1)c1ccccc1,20.6 µM (active)
16,CCn1c(=O)cc(SCC(=O)NCc2ccc3c(c2)OCO3)c2ccccc21,inactive
17,CCc1nc2nc(C)c(NS(=O)(=O)c3ccc4c(c3)CCCC4)c(=O)n2[nH]1,inactive
18,CC1(C)Cc2c(cnn2-c2cccc(F)c2)C(NC(=O)c2cc[n+]([O-])cc2)C1 (configuration not stated),inactive
19,CCOC(=O)CSC1=N/C(=C/c2ccc(-n3cncn3)cc2)C(=O)N1C(C)=O,20.6 µM (active)
20,CC(C)CCN1CCN(Cc2ccc(C(F)(F)F)cc2)CC1CCO (configuration not stated),inactive
21,CS(=O)(=O)c1ccc2nc(NC(=O)c3ccc(N4CCCC4=O)cc3)sc2c1,inactive
22,O=S(=O)(Nc1n[nH]c(C(F)(F)F)n1)c1ccccc1,inactive
23,Cc1ccccc1OCC(=O)Nc1ccc(S(=O)(=O)N2CCOCC2)cc1,inactive
24,Cc1c(C)c(C)c(S(=O)(=O)N2CCC3(CC2)OCCO3)c(C)c1C,inactive
25,Cc1cccc(C)c1NC(=O)C(c1ccccc1)N1CC(=O)Nc2ccccc21 (configuration not stated),inactive
26,COc1cc2ccccc2cc1C(=O)N1CCOCC1,inactive
